Consider 50 compounds from PubChem BioAssay AID1851 (National Center for Advancing Translational Sciences (NCATS), 2009).

The campaign covered roughly 16,000 compounds. About 5,700 (36%) were called active. Inconclusive results (about 24%) are left out. The list shows a part of the results. A number with no mark means an inactive call. The call rests on the fitted dose curve; in most records, active means well fitted curve in the direction sought with a large enough effect; inconclusive means small, poorly fitted or top-dose-only effect, or effect the other way; inactive means no such curve, though single readings can be large or run the other way.
On the % scale 0 is the no-effect control and ±100 the full control effect.

Chain of Cytochrome P450 1A2 (Homo sapiens) (P05177 whole entry, looked up): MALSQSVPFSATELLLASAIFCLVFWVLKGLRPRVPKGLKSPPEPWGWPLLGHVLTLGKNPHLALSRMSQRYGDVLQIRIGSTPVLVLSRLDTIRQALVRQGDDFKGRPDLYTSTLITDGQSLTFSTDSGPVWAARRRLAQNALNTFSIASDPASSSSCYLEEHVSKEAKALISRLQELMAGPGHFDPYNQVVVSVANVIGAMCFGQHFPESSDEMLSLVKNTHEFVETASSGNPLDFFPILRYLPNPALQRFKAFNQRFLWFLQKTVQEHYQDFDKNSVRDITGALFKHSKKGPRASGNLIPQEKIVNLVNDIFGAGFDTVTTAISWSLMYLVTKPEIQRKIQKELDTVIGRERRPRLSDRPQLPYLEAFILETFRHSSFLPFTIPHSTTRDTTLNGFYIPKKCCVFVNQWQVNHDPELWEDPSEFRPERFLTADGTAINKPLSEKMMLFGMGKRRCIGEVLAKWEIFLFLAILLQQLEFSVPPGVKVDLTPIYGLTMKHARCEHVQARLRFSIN

The assay has as its target Cytochrome P450 1A2 (Homo sapiens) (UniProt P05177). As to the kind of experiment: Cytochrome panel assay with activity outcomes. The note with it: recombinant CYP, pro-luciferin dealkylation, luminescence, p450-cyp1a2; series mostly up to 57.1 µM; activity, negative = inhibition: at the top concentration.
In the case of `CC(C)Oc1cccnc1N(C)C1CCN(Cc2ccccc2)CC1`, the “activity, negative = inhibition” value was 9.93%.
On the same count and under the same terms, the value for `N[C@H](Cc1c[nH]c2ccccc12)P(=O)(O)O` was -15.7% [at 11.4 µM]; that for `CC(=O)OC1=CC2=CC[C@H]3[C@H]4CCC(=O)[C@@]4(C)CC(=O)[C@]3(S)[C@]2(C)CC1` was -9.43% [at 2.29 µM].
Still for that read-out and setting: the value for `O=C(CCCN1CCC(n2c(=O)[nH]c3ccccc32)CC1)c1ccc(F)cc1` was -11% [at 25.6 µM].
For `CC(C)CN1CC2(CCN(C(=O)Oc3ccccc3)CC2)C1`, the “activity, negative = inhibition” value is -1.37%.
For `CCS(=O)(=O)Nc1cccc(C(=C2CCCCC2)c2cnc[nH]2)c1`, the concentration at half-maximal activity (AC50) is 0.316 µM (active).
Consider `COc1ccc2c(c1OC)CN1CCc3cc4c(cc3[C@H]1C2)OCO4`, for which the AC50 is 1.58 µM (active).
Regarding `CCCC(=O)Nc1ccc(N2CCN(CC)CC2)c(Cl)c1`, the “activity, negative = inhibition” value is -11.9%.
`CCNC[C@H](O)c1cccc(O)c1`: the “activity, negative = inhibition” value is 4.57% [at 25.6 µM].
On the same count and under the same terms, next, `O=C(Oc1ccccc1)N1CCC2(CCN(Cc3ccccc3)CC2)CC1`: -8.29%.
Turning to `CC[N+](CC)(CC)CCOc1cccc(OCC[N+](CC)(CC)CC)c1OCC[N+](CC)(CC)CC`, the AC50 entry is “inactive”.
Turning to `CCCCn1c(O)c(C(CC)=NCc2ccc(F)cc2)c(=O)[nH]c1=O`, the AC50 was 8.91 µM (active).
Take `O=P(c1ccccc1)(c1ccccc1)N1CC2(CC2)CC(O)(c2ccccc2)C1` (stereo not given): the “activity, negative = inhibition” value was -19.7%.
Still for that read-out and setting: the value for `CCC1=C(C[C@H]2NCCc3cc(OC)c(OC)cc32)C[C@H]2c3ccccc3CCN2C1` was -6.07% [at 11.4 µM]; that for `COc1cc2c3cc1Oc1c(O)c(OC)cc4c1[C@@H](Cc1ccc(cc1)Oc1cc(ccc1O)C[C@H]3N(C)CC2)N(C)CC4` was -8.21% [at 11.4 µM].
For `CC[C@H]1CN2CCc3cc(OC)c(OC)cc3[C@H]2C[C@@H]1C[C@H]1NCCc2c1[nH]c1ccc(O)cc21`, the activity, negative = inhibition was -7.35% [at 11.4 µM].
The same measure, in the same setting: next, `O=c1ccc2[nH]cc(C3=CCNCC3)c2[nH]1`: -5.27%.
On to `C[N+](C)(C)CCCCCC[N+](C)(C)C`, for which the activity, negative = inhibition was 0.308% [at 25.6 µM].
Consider `COc1cc2c(cc1O)C[C@H]1c3c(cc(O)c(OC)c3-2)CCN1C`, for which the AC50 was 2.51 µM (active).
As for `O=[As](O)(O)c1ccc(N=Nc2ccc([As](=O)(O)O)cc2)cc1`, the activity, negative = inhibition is -13.9% [at 11.4 µM].
`CO[C@H]1[C@H](O)[C@H](O[C@@H]2[C@H](Oc3cccc4c(O)c5c(=O)oc6ccc(C)c7c(=O)oc(c34)c5c67)O[C@@H](C)[C@H](O)[C@H]2O)O[C@@H](C)[C@@H]1O`: the activity, negative = inhibition was -16.6% [at 11.4 µM].
On the same count and under the same terms, next, `COC1=C[C@H]2C3=C([C@H]2C1=O)[C@H](NC(C)=O)CCc1cc(OC)c(OC)c(OC)c13`: -7.51% [at 25.6 µM].
On the same count and under the same terms, next, `Clc1cnc(Oc2ccc(Oc3ncc(Cl)cc3Cl)cc2)c(Cl)c1`: -12.7%.
As to `O=P(O)(O)C(Cl)(Cl)P(=O)(O)O`, the AC50 entry was “inactive”.
Regarding `C/C(=C\c1ccc(N(C)C)cc1)[N+](=O)[O-]`, the half-maximal activity concentration (AC50) was 1.41 µM (active).
Take `Clc1cccc(N2CCNCC2)c1`: the concentration at half-maximal activity (AC50) is 15.8 µM (active).
On to `Cc1sc2ccccc2c1CC1=NCCN1`, for which the half-maximal activity concentration (AC50) is 2.51 µM (active).
Consider `C[C@@H]1[C@@H](C)N1C[C@H](O)Cn1ccnc1[N+](=O)[O-]` (stereo not given in full), for which the “activity, negative = inhibition” value was -13.2% [at 11.4 µM].
With `CS(=O)(=O)O[C@H]1CN2CCC1CC2`, the “activity, negative = inhibition” value is -18.7% [at 11.4 µM].
Take `CCCn1c(C)c(C(=O)c2ccc3ccccc3c2)c2ccccc21`: the AC50 was 6.31 µM (active).
In the case of `COc1ccc(C(=O)O[C@H]2CC[C@@]3(C)[C@H]4CC[C@H]5[C@]3(C[C@]3(O)[C@H]6CN7C[C@H](C)CC[C@H]7[C@](C)(O)[C@]6(O)[C@H](O)C[C@]53O)O[C@]24O)cc1OC`, the activity, negative = inhibition was -20.9% [at 2.29 µM].
For the compound `C=C(C)[C@H]1CN[C@H](C(=O)O)[C@@H]1CC(=O)O`, the “activity, negative = inhibition” value is 6.18%.
On the same count and under the same terms, next, `CC1=C2C(=O)[C@@H]3[C@@H](CC=C4C[C@@H](O)CC[C@@]43C)[C@H]2CC[C@@]12O[C@H]1C[C@H](C)CN[C@H]1[C@@H]2C`: -16.8% [at 11.4 µM]; `CN1CCCC2(CCN(C(=O)c3ccncc3)CC2)C1`: -14%.
For `OC(c1ccccc1)(c1ccccc1)C1CCCN1` (stereo not given), the AC50 was 15.8 µM (active).
The same measure, in the same setting: next, `c1ccc(CCCCN2CCC(c3ccccc3)CC2)cc1`: 15.8 µM (active).
In the case of `CCN1CCC2(CC1)NC(CO)(CO)CO2`, the AC50 result was “inactive”.
For the compound `CS(=O)(=O)N1CCCC(C(=O)N2CCC3(CC2)OCCO3)C1` (stereo not given), the “activity, negative = inhibition” value is -9.06%.
The same measure, in the same setting: the value for `N#CCCN` was -4.42%.
Take `CNCCCc1ccccc1`: the AC50 result is “inactive”.
Same read-out and setting: the value for `O=C(Nc1ccc(Cl)cc1)Nc1nccs1` was 0.141 µM (active).
For the compound `CN(C)C=C1C(=O)N(C2CCCCC2)C(=O)N(C2CCCCC2)C1=O`, the “activity, negative = inhibition” value was -7.85%.
Still for that read-out and setting: next, `C[C@H]1[C@H](NC(=O)/C(=N/OC(C)(C)C(=O)O)c2csc(N)n2)C(=O)N1S(=O)(=O)O` (stereo in doubt): -4.29% [at 25.6 µM]; `CC(O)(CS(=O)(=O)c1ccccc1)C(=O)Nc1cccc(C(F)(F)F)c1` (stereo not given): -24.9%; `CN1CCCC2(CCN(C(=O)c3csnn3)CC2)C1`: -5.37%.
Same read-out and setting: the value for `O=c1cccc2n1CC1CNC[C@H]2C1` was -5.12% [at 25.6 µM]; that for `c1csc(CN2CC[C@@]3(CCCNC3)C2)n1` was -12.5%; that for `C[C@@H]1O[C@H]1P(=O)(O)O` was 7.68%.
Still for that read-out and setting: the value for `CC[C@]1([C@H]2O[C@@H]([C@@H]3O[C@](O)(CO)[C@@H](C)C[C@H]3C)C[C@H]2C)CC[C@@H]([C@]2(C)CC[C@@]3(C[C@@H](O)[C@@H](C)[C@@H]([C@H](C)[C@H](OC)[C@H](C)C(=O)O)O3)O2)O1` was -4.88% [at 25.6 µM].
Consider `CN1C(=O)CCS(=O)(=O)[C@H]1c1ccc(Cl)cc1`, for which the “activity, negative = inhibition” value is -10.6%.
